# Assays:
# [1] = biological target: Death-associated protein kinase 2 (Homo sapiens) (UniProt Q9UIK4); details: at 10 µM
# [2] = biological target: T1, Serine/threonine-protein kinase DCLK2 (Homo sapiens) (UniProt Q8N568); details: at 1 µM
# T1 sequence (whole entry): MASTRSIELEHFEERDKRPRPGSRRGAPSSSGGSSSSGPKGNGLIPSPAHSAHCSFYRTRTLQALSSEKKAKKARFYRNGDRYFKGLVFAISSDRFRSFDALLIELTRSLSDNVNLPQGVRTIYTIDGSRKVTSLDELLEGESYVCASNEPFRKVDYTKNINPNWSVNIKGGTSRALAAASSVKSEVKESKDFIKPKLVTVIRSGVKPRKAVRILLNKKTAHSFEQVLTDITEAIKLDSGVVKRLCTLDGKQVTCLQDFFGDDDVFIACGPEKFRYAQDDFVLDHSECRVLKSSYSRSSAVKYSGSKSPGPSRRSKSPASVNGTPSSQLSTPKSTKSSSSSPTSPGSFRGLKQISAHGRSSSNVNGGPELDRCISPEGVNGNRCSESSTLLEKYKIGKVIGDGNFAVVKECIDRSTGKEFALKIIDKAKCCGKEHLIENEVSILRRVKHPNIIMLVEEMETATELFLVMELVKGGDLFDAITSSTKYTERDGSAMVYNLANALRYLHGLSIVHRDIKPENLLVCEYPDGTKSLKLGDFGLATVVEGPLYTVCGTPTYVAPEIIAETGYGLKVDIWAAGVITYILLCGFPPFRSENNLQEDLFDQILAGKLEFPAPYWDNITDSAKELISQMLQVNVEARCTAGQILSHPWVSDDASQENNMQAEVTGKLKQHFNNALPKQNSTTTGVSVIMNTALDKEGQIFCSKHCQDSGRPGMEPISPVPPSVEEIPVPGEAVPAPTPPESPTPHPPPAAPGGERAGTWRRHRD
# [3] = biological target: T1, Serine/threonine-protein kinase DCLK2 (Homo sapiens); details: at 10 µM
# [4] = biological target: T2, Myotonin-protein kinase (Homo sapiens) (UniProt Q09013); details: at 1 µM
# T2 sequence (whole entry): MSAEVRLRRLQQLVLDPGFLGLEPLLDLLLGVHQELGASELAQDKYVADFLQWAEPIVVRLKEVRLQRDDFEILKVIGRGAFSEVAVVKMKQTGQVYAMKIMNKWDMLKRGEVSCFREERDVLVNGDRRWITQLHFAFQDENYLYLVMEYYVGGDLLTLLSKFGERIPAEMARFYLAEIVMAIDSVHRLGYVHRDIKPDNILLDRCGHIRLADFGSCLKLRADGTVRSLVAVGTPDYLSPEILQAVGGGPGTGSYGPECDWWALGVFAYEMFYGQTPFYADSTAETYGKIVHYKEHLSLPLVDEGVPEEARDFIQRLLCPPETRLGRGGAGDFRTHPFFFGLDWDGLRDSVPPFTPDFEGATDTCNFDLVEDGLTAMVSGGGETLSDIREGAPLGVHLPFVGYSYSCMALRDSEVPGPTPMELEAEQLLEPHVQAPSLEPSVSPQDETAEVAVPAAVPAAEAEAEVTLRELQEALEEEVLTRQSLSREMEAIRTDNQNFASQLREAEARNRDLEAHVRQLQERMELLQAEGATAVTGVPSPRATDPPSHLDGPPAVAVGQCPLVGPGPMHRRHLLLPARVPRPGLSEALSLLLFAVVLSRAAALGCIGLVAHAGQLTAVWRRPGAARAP
# [5] = biological target: T2, Myotonin-protein kinase (Homo sapiens); details: at 10 µM
# [6] = biological target: T3, Serine/threonine-protein kinase 17A (Homo sapiens) (UniProt Q9UEE5); details: at 1 µM
# T3 sequence (whole entry): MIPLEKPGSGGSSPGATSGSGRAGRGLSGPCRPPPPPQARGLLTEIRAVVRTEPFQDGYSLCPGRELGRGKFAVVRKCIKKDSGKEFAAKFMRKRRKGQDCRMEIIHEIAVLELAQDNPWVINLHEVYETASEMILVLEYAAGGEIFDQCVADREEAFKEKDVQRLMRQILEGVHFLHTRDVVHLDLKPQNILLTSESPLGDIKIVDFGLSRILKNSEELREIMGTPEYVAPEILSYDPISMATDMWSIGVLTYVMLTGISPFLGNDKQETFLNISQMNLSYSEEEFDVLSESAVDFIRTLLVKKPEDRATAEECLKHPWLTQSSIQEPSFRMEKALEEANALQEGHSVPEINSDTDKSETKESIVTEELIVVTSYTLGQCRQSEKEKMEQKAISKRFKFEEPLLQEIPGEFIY
# [7] = biological target: T3, Serine/threonine-protein kinase 17A (Homo sapiens); details: at 10 µM
# [8] = biological target: T4, Dual specificity tyrosine-phosphorylation-regulated kinase 2 (Homo sapiens) (UniProt Q92630); details: at 1 µM
# T4 sequence (whole entry): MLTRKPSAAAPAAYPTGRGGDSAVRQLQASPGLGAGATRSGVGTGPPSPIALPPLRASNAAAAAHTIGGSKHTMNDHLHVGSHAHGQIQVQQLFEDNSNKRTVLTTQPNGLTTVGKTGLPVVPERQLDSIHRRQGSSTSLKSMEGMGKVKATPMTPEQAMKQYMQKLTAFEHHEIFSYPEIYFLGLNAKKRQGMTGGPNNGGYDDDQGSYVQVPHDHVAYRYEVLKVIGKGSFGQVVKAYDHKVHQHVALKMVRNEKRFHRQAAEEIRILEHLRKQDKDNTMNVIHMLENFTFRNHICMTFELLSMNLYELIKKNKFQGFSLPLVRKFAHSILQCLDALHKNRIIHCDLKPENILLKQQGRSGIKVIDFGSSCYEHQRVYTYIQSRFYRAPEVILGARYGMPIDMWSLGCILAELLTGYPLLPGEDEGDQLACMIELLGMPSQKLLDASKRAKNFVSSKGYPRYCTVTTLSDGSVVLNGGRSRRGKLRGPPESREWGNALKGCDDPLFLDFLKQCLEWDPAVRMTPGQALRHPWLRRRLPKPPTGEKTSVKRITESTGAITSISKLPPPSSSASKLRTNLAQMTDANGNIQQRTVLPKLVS
# [9] = biological target: T4, Dual specificity tyrosine-phosphorylation-regulated kinase 2 (Homo sapiens); details: at 10 µM
# [10] = biological target: T5, Ephrin type-A receptor 1 (Homo sapiens) (UniProt P21709); details: at 1 µM
# T5 sequence (whole entry): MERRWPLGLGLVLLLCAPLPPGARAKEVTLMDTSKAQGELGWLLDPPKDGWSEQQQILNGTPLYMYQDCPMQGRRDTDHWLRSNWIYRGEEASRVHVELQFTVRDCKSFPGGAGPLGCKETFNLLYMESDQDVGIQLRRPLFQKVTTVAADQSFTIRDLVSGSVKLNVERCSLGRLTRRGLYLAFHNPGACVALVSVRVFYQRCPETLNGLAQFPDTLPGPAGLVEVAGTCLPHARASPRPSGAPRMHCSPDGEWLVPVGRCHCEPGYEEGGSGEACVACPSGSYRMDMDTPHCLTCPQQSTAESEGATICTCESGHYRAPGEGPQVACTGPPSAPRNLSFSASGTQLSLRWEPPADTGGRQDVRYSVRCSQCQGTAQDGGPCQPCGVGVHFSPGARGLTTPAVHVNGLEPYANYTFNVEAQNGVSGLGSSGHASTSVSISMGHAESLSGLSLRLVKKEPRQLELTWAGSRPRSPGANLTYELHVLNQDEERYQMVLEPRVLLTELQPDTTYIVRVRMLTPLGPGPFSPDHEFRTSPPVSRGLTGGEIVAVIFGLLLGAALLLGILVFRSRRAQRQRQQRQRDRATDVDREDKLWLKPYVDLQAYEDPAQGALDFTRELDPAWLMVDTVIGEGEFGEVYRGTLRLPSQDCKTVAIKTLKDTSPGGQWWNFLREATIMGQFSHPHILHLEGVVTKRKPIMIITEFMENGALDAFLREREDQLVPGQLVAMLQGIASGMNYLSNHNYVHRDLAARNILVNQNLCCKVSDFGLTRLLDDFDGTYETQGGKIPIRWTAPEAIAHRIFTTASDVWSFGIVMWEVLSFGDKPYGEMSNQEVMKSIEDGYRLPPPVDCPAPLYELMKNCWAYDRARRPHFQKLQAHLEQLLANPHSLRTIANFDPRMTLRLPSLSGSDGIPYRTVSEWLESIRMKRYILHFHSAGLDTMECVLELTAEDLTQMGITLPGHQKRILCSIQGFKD
# [11] = biological target: T5, Ephrin type-A receptor 1 (Homo sapiens); details: at 10 µM
# [12] = biological target: Ephrin type-A receptor 2 (Homo sapiens) (UniProt P29317); details: at 10 µM
# Sequence of Ephrin type-A receptor 2 (Homo sapiens) (P29317 whole entry): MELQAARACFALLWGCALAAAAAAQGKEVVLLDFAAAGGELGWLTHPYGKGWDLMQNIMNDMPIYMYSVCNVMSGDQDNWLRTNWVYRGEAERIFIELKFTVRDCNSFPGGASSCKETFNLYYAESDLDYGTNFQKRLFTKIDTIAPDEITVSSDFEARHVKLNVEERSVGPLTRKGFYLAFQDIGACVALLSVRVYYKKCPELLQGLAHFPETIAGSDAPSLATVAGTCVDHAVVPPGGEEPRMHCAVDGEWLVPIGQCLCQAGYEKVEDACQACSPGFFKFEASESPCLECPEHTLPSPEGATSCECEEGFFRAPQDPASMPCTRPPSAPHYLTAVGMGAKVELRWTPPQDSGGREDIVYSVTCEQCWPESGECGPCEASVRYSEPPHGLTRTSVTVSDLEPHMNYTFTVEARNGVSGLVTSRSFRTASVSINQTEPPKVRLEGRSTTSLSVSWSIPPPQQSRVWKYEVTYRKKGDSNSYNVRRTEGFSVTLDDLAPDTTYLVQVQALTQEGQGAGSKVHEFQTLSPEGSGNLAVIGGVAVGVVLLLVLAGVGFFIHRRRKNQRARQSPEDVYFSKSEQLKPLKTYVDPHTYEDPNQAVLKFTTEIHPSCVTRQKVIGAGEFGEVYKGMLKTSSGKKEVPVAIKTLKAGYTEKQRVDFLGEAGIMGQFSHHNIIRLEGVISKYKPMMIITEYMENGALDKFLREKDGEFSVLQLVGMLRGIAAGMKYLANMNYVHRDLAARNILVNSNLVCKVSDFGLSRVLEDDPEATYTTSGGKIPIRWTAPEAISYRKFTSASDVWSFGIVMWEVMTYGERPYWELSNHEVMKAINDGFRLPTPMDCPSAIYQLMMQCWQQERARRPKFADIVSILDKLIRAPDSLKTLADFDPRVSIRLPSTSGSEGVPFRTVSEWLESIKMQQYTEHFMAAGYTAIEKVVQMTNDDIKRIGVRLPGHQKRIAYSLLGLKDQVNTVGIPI
# [13] = biological target: Death-associated protein kinase 2 (Homo sapiens) (UniProt Q9UIK4); details: at 1 µM
# [14] = biological target: Death-associated protein kinase 1 (Homo sapiens) (UniProt P53355); details: at 10 µM
# Sequence of Death-associated protein kinase 1 (Homo sapiens) (P53355 whole entry, looked up, the tested form may be a part): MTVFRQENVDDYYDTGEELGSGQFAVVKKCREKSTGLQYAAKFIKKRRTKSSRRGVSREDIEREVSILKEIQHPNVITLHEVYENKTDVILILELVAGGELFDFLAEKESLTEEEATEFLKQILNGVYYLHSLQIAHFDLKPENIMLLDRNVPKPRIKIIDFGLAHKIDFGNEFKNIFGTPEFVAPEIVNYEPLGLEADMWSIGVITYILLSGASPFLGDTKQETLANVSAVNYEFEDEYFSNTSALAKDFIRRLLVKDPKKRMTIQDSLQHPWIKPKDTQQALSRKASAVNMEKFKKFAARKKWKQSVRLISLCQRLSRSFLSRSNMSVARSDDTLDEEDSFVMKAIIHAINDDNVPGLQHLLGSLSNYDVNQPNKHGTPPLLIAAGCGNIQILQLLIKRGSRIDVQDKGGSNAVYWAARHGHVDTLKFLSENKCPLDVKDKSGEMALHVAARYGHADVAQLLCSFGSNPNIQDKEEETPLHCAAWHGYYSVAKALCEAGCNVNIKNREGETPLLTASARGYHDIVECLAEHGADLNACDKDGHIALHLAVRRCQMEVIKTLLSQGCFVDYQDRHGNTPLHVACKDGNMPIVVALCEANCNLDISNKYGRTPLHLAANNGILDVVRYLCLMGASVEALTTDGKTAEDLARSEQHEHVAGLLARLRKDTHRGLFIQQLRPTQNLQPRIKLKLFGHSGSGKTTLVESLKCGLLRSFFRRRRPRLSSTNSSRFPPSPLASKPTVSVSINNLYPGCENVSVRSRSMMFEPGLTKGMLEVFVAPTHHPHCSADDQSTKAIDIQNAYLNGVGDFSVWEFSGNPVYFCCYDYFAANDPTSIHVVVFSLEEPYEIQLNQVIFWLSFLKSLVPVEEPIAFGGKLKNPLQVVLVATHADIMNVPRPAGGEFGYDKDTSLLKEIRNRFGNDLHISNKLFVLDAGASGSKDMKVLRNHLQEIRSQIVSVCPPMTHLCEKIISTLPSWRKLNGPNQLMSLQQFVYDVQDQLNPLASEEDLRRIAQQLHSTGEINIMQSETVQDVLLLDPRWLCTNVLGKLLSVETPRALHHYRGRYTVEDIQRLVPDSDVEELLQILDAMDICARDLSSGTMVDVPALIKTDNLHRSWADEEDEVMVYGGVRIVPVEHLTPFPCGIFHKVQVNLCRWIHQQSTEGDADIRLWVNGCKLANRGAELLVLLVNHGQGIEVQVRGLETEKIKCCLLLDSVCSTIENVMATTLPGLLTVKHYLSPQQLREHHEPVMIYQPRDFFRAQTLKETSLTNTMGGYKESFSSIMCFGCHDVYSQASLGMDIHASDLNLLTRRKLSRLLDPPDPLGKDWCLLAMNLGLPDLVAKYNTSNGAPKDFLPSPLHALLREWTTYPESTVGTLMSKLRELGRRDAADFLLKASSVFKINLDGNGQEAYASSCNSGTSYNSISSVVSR
# [15] = biological target: T6, Discoidin domain-containing receptor 2 (Homo sapiens) (UniProt Q16832); details: at 1 µM
# T6 sequence (whole entry): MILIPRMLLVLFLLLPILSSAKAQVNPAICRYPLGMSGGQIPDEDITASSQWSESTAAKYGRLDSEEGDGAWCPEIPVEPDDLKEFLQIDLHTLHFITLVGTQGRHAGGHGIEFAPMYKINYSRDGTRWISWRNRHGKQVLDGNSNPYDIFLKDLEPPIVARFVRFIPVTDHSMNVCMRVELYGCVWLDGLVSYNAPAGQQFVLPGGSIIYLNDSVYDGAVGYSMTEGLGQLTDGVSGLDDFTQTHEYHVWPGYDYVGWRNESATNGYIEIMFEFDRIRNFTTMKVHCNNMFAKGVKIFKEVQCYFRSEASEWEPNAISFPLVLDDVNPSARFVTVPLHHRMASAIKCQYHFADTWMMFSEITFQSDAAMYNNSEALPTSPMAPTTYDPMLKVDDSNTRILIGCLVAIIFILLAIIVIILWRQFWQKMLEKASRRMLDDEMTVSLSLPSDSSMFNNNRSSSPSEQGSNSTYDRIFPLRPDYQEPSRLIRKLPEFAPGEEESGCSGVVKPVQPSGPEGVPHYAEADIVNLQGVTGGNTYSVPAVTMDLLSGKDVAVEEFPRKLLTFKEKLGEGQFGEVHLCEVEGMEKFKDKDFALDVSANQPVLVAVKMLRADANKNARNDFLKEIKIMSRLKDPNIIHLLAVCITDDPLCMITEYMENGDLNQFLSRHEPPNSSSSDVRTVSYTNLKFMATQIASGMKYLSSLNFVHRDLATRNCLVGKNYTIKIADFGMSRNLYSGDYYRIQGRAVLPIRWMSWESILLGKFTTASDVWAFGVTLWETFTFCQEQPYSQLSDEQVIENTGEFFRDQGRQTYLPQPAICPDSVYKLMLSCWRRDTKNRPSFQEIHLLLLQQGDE
# [16] = biological target: T6, Discoidin domain-containing receptor 2 (Homo sapiens); details: at 10 µM
# [17] = biological target: Ephrin type-A receptor 2 (Homo sapiens) (UniProt P29317); details: at 1 µM
# Sequence of Death-associated protein kinase 2 (Homo sapiens) (Q9UIK4 whole entry, looked up): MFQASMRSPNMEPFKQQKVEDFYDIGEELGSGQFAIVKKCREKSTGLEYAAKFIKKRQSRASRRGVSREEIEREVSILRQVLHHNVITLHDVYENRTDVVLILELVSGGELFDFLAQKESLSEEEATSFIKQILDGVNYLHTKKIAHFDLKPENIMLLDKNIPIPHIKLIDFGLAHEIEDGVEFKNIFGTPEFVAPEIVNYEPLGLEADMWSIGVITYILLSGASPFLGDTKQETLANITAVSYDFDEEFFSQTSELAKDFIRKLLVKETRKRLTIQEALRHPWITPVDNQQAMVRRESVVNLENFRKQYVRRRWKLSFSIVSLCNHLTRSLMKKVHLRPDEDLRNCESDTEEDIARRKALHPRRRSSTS
smiles,measurement,setting,value
O=C(c1cc2cc(O)ccc2[nH]1)c1cc2cc(O)ccc2[nH]1,residual activity,[1],73%
same,residual activity,[2],70%
same,residual activity,[3],59%
same,residual activity,[4],120%
same,residual activity,[5],122%
same,residual activity,[6],13%
same,residual activity,[7],2%
same,residual activity,[8],81%
same,residual activity,[9],47%
same,residual activity,[10],83%
same,residual activity,[11],47%
O=C1NC(=O)C(c2c[nH]c3ccccc23)=C1c1c[nH]c2ccccc12,residual activity,[1],58%
same,residual activity,[6],67%
same,residual activity,[7],25%
same,residual activity,[10],77%
same,residual activity,[11],22%
same,residual activity,[12],50%
CN([C@@H](Cc1ccc(OS(=O)(=O)c2cccc3cnccc23)cc1)C(=O)N1CCN(c2ccccc2)CC1)S(=O)(=O)c1cccc2cnccc12,residual activity,[4],135%
same,residual activity,[5],115%
same,residual activity,[6],117%
O=C1Cc2c([nH]c3ccc([N+](=O)[O-])cc23)-c2ccccc2N1,residual activity,[6],10%
same,residual activity,[7],7%
same,residual activity,[8],54%
same,residual activity,[9],71%
same,residual activity,[10],109%
same,residual activity,[11],103%
COc1ccc(CNC(=O)Nc2ncc([N+](=O)[O-])s2)cc1,residual activity,[13],102%
same,residual activity,[1],104%
same,residual activity,[4],100%
same,residual activity,[5],80%
Fc1ccc(-c2nc3n(c2-c2ccncc2)CCS3)cc1,residual activity,[14],93%
same,residual activity,[15],83%
same,residual activity,[16],35%
same,residual activity,[4],87%
same,residual activity,[5],96%
same,residual activity,[7],91%
same,residual activity,[9],91%
same,residual activity,[17],99%
same,residual activity,[12],87%

# Reference: ChEMBL document CHEMBL2218924, “A broad activity screen in support of a chemogenomic map for kinase signalling research and drug discovery” (Biochem J, 2013)
